Measurements reported in PubChem BioAssay (Tox21).
Unmarked numbers belong to inactive results. Results filed as inconclusive are left out. A call without a number means that no potency is given here. Active and inactive are the calls of the source. Unless noted, calls follow the shape of the dose curve; as a rule, active = well fitted curve in the direction sought with a large enough effect in the repeat runs; inconclusive = weak or mixed curves; inactive = no such curve, though single readings can be large; an effect the other way counts as inactive or inconclusive.

Assays:
[1] = qHTS assay to identify small molecule antagonists of the estrogen receptor beta (ER-beta) signaling pathway - cell viability counter screen (AID 1259382);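 also: HEK293T cells carrying ER-beta-UAS-bla reporter stimulated with estradiol; series mostly up to about 92 µM; nearly all actives have a fitted effect of over 55% in size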
How it was run: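 ER-beta-UAS-bla HEK293T cells (2,000/well, 2% charcoal-stripped FBS) were pre-incubated 6 hr at 37C, then given compound plus 1nM final 17-beta-estradiol for 16 hr. Viability was read in the same wells by CellTiter-Glo luminescence after 30 min at room temperature.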

[2] = target: Estrogen receptor (Homo sapiens) (UniProt P03372); assay: qHTS assay to identify small molecule agonists of the estrogen receptor alpha (ER-alpha) signaling pathway in the presence of an antagonist (AID 1259383; calls by dose curve; also: nearly all actives have a fitted effect of over 15% in size; also: potency is read from the fitted curve at half-maximal effect; as to activation: top concentration of the series differs between compounds)
How it was run: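 VM7Luc4E2 cells (endogenous full-length ER-alpha, 4×ERE-luciferase) were precultured 5 days in phenol red-free medium with 10% charcoal-stripped FBS, given 10.0nM ICI-182,780 (final), then treated with compounds at 15 concentrations for 22hr at 37C; luminescence read with ONE-Glo.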

[3] = target: Thyrotropin receptor (Homo sapiens) (UniProt P16473); assay: qHTS assay to identify small molecule antagonists of the thyroid stimulating hormone receptor (TSHR) signaling pathway (AID 1259385; calls by dose curve; also: nearly all actives have a fitted effect of over 20% in size)
How it was run: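 TSHR-HEK293 cells (800/well) plated 18 h, then compounds with Ro20-1724 and TSH at 1.5 ng/mL final, 30 min at room temperature. cAMP quantified by HTRF (cAMP-d2/anti-cAMP-cryptate, 1 h); 15 concentrations in triplicate.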

[4] = qHTS assay to identify small molecule agonists of the estrogen receptor alpha (ER-alpha) signaling pathway in the presence of an antagonist - cell viability counter screen (AID 1259386);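 also: series mostly up to about 92 µM; cells exposed to compounds for 22 h at 37 °C before the viability read; nearly all actives have a fitted effect of over 30% in size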
How it was run: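 VM7Luc4E2 cells (endogenous full-length ER-alpha, 4×ERE-luciferase) were held 5 days in phenol red-free medium with 10% charcoal-stripped FBS, plated, then given 10.0nM ICI-182,780 and compounds at 15 concentrations for 22hr at 37C; viability read by CellTiter-Fluor fluorescence.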

[5] = target: Progesterone receptor (Homo sapiens) (UniProt P06401); assay: qHTS assay to identify small molecule agonists of the progesterone receptor (PR) signaling pathway (AID 1346784; calls by dose curve; also: nearly all actives have a fitted effect of over 30% in size)
How it was run: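 Compounds were tested for PR agonism in HEK 293T cells bearing a beta-lactamase gene under UAS control. Treatment lasted 16 hr at 37C; signal came from fluorescence of a FRET substrate.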

[6] = target: Progesterone receptor (Homo sapiens) (UniProt P06401); assay: qHTS assay to identify small molecule antagonists of the progesterone receptor (PR) signaling pathway (AID 1346795; active = well fitted inhibition curve with a large enough effect in the signal ratio in the repeat runs, not every such curve was filed as active; the % refers to the signal ratio; also: potency is read from the fitted curve at half-maximal effect)
How it was run: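 In HEK293T cells bearing the PR-UAS-bla reporter, compound effects on promegestone-driven (1 nM) beta-lactamase expression are assessed after 16 hr using a fluorescent FRET substrate incubated 2 hr at room temperature.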

[7] = qHTS assay to identify small molecule antagonists of the progesterone receptor (PR) signaling pathway - cell viability counter screen (AID 1346798); also: series mostly up to about 92 µM; nearly all actives have a fitted effect of over 50% in size
How it was run: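 Following a 4 hr attachment, PR-UAS-bla HEK293T cells in charcoal-stripped FBS medium were exposed to compounds with R5020 for 16 hr; CellTiter-Glo was added and luminescence read after 30 min at room temperature.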

[8] = qHTS assay to identify small molecule agonists of the progesterone receptor (PR) signaling pathway - cell viability counter screen (AID 1346799; calls by dose curve; also: nearly all actives have a fitted effect of over 45% in size)
How it was run: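 Here, 3,000 PR-UAS-bla HEK293T cells per well were treated with compounds for 16 hr after a 6 hr preincubation at 37C and 5% CO2; cell viability is the CellTiter-Glo luminescence signal.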

[9] = qHTS assay to identify small molecule antagonists of the TGF-beta/Smad signaling pathway - cell viability counter screen (AID 1346824); also: nearly all actives have a fitted effect of over 50% in size
How it was run: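 SBE-bla HEK 293T cells, incubated overnight, then compound plus 0.25 ng/mL TGF-beta1 (stock added) for 5 hr at 37 C. Viability was read in the same wells by CellTiter-Glo luminescence after 30 min at room temperature.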

[10] = qHTS assay to identify small molecule agonists of the TGF-beta/Smad signaling pathway - cell viability counter screen (AID 1346829); also: top concentration of the series differs between compounds; nearly all actives have a fitted effect of over 45% in size
How it was run: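 CellTiter-Glo luminescence readout; SBE-bla HEK 293T cells, overnight plating, compound 5 hr at 37 C/5% CO2, then bla substrate 2 hr RT, then CellTiter-Glo 30 min RT.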

[11] = qHTS assay to identify small molecule agonists of the TGF-beta/Smad signaling pathway (AID 1346859; active = well fitted activation curve with a large enough effect in the signal ratio in the repeat runs, not every such curve was filed as active; the % refers to the signal ratio; also: series mostly up to about 77 µM)
How it was run: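 Each well held 4,000 SBE-bla HEK 293T cells incubated overnight before compound addition; 5 hr later the cleavable FRET substrate went on for 2 hr at room temperature, and fluorescence was read at two emissions.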

[12] = Human pregnane X receptor (PXR) small molecule agonists, qHTS cell viability counter screen (AID 1346977); also: nearly all actives have a fitted effect of over 50% in size
How it was run: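 Tox21 qHTS format; PXR-Luc HepG2, 2,000/well, charcoal-stripped FBS 5%. Cpd exposure 24hr. Read: CellTiter-Fluor fluorescence, multiplexed with luciferase.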

[13] = Caspase-3/7 induction in HepG2 cells by small molecules, qHTS assay (AID 1346978); also: nearly all actives have a fitted effect of over 15% in size
How it was run: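 Wild-type HepG2 cells, 2,000/well, settled 5 hr at 37 C and 5% CO2, then compound-treated for 17 hr; caspase-3/7 activity read by luminescent Caspase-Glo 3/7 after 30 min at room temperature.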

[14] = Caspase-3/7 induction in CHO-K1 cells by small molecules, qHTS cell viability counter screen (AID 1346979); also: nearly all actives have a fitted effect of over 35% in size
How it was run: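 CellTiter-Fluor viability check, qHTS format: wild-type CHO-K1, 16hr compound treatment, 1hr reagent incubation, fluorescence read.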

[15] = Caspase-3/7 induction in CHO-K1 cells by small molecules, qHTS assay (AID 1346980); also: nearly all actives have a fitted effect of over 15% in size
How it was run: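 Wild-type CHO-K1 cells exposed to compounds for 17hr at 37 C, 5% CO2. Caspase-3/7 activity then measured by Caspase-Glo 3/7 luminescence after 30min at room temperature.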

[16] = Caspase-3/7 induction in HepG2 cells by small molecules, qHTS cell viability counter screen (AID 1346981); also: series mostly up to about 92 µM; nearly all actives have a fitted effect of over 30% in size
How it was run: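 Wild-type HepG2 cells (2,000/well) were allowed to settle for 5 hr at 37 C, 5% CO2, then dosed with compounds in DMSO by pin transfer. After 16 hr at 37 C, CellTiter-Fluor was added and fluorescence read 1 hr later.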

[17] = target: Nuclear receptor subfamily 1 group I member 2 (Homo sapiens) (UniProt O75469); assay: Human pregnane X receptor (PXR) small molecule agonists, qHTS assay (AID 1346982); also: nearly all actives have a fitted effect of over 35% in size; also: potency is read from the fitted curve at half-maximal effect
How it was run: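 PXR-Luc HepG2 cells (CYP3A4 promoter-driven luciferase) were seeded in medium with 5% charcoal-stripped FBS, left 5 hr at 37 C, then exposed to compounds in DMSO for 24 hr. Luminescence was read after ONE-Glo addition.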

[18] = qHTS assay to identify small molecule agonists or antagonists of the thyroid stimulating hormone receptor (TSHR) signaling pathway - wild type cell line counter screen (AID 1259384; calls by dose curve)
How it was run: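 Wild-type Hek293 cells, 800/well, 18 h at 37C, then compound with Ro20-1724 for 30 min RT. cAMP by HTRF (cAMP-d2/anti-cAMP cryptate), 1 h RT, fluorescence read. 15 concentrations, triplicates.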

[19] = target: Thyrotropin-releasing hormone receptor (Homo sapiens) (UniProt P34981); assay: qHTS assay to identify small molecule antagonists of the thyrotropin-releasing hormone receptor (TRHR) signaling pathway (AID 1346877; active = well fitted inhibition curve with a large enough effect in the repeat runs, not every such curve was filed as active; also: series mostly up to about 51 µM)
How it was run: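 TRHR-expressing HEK293 cells were seeded, cultured 18 h at 37 °C, then loaded with calcium dye for 2 h. Compounds were pre-incubated 5 min at room temperature before 1 nM TRH (final) was added, and kinetic fluorescence was recorded for 3 min.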

[20] = target: Thyrotropin-releasing hormone receptor (Homo sapiens) (UniProt P34981); assay: qHTS assay to identify small molecule agonists of the thyrotropin-releasing hormone receptor (TRHR) signaling pathway (AID 1346891; calls by dose curve; also: series mostly up to about 58 µM)
How it was run: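 Screening of agonists relied on calcium signalling in HEK293 cells expressing human TRHR: dye loading 2 h at 37 °C preceded compound addition and a 3-min fluorescence time course.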

Thyrotropin receptor (Homo sapiens), sequence (P16473 whole entry, looked up): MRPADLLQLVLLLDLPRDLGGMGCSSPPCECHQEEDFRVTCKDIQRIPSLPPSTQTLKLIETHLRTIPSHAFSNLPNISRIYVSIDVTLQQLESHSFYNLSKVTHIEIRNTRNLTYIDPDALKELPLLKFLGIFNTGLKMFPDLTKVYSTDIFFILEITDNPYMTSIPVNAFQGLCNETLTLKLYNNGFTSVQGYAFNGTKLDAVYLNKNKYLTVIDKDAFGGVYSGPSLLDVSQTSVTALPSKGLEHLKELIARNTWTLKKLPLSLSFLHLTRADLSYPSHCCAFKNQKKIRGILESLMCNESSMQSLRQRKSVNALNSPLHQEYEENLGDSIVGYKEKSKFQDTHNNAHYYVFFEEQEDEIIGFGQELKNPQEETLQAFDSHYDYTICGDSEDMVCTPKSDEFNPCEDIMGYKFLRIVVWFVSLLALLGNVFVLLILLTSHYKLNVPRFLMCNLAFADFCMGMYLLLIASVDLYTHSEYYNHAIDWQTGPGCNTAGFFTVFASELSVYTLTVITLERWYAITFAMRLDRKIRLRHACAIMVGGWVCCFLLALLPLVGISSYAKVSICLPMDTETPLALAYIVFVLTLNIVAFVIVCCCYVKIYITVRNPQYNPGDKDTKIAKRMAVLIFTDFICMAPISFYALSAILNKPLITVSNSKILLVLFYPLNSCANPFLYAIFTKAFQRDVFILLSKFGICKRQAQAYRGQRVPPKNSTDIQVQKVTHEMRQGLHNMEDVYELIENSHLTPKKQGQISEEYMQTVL
Thyrotropin-releasing hormone receptor (Homo sapiens), sequence (P34981 whole entry, looked up): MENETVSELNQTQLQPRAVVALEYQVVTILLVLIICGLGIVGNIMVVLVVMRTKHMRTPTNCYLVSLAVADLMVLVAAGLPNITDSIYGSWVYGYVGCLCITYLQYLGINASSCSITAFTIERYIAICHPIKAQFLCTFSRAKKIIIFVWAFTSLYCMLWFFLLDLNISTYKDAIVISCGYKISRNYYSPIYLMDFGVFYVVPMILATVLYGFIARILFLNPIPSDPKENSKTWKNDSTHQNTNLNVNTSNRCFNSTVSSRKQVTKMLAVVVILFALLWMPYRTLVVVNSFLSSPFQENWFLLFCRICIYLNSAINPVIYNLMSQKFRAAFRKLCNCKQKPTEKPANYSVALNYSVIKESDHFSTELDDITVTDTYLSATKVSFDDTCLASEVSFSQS
Progesterone receptor (Homo sapiens), sequence (P06401 whole entry, looked up): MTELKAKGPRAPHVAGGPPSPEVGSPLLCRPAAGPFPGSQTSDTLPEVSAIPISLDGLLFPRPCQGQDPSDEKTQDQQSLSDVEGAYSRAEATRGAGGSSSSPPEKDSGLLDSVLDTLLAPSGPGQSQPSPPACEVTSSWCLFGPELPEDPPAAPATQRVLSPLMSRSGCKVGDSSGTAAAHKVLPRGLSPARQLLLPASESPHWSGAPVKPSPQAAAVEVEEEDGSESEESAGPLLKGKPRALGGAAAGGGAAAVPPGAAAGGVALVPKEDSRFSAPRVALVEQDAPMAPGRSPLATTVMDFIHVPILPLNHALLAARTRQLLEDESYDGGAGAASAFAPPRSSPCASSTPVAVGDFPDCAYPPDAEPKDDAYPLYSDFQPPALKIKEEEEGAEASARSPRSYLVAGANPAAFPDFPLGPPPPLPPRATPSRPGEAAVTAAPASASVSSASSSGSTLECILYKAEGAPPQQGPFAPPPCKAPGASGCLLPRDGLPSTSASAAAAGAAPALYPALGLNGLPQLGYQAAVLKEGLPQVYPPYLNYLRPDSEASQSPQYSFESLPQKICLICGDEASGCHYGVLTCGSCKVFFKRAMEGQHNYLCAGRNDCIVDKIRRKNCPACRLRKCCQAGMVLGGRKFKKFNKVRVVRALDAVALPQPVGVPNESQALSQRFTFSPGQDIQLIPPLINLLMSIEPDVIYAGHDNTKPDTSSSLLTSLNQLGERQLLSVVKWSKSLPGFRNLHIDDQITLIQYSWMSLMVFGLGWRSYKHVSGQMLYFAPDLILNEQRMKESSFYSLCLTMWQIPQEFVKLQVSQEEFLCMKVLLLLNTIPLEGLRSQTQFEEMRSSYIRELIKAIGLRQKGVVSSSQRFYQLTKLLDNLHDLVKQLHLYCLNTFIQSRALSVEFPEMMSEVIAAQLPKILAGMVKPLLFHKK
Nuclear receptor subfamily 1 group I member 2 (Homo sapiens), sequence (O75469 whole entry, looked up): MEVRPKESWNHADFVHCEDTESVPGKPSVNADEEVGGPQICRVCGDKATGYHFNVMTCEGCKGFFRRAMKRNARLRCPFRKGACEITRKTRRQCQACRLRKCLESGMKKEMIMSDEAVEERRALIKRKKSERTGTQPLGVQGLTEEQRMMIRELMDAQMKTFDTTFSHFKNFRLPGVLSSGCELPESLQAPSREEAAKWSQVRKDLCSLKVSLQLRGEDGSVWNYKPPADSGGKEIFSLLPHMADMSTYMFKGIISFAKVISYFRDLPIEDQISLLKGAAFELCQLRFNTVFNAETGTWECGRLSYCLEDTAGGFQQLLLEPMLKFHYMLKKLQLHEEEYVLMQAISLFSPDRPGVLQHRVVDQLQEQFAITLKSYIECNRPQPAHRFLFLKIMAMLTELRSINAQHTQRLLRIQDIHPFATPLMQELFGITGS
Estrogen receptor (Homo sapiens), sequence (P03372 whole entry, looked up): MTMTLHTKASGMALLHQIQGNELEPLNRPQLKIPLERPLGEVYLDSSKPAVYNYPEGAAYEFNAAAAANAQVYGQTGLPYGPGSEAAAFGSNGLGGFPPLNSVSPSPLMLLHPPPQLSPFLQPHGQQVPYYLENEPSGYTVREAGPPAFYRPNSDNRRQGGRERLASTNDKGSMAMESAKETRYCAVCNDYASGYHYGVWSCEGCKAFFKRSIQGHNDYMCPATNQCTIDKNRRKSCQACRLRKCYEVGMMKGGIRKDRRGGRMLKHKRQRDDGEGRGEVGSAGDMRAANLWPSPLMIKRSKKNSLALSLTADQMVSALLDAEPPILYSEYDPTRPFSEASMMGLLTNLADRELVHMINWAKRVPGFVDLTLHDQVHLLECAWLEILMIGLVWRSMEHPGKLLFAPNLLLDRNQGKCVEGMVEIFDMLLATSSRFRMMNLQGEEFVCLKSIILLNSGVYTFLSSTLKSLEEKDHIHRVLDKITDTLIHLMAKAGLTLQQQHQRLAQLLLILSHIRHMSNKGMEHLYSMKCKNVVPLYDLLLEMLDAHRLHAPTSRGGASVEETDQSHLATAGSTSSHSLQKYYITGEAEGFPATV

Compound | outcome [1] | Potency [2] | outcome [3] | outcome [4] | Potency [5] | Potency [6] | outcome [7] | outcome [8] | outcome [9] | outcome [10] | outcome [11] | outcome [12] | outcome [13] | Potency [14] | outcome [15] | outcome [16] | Potency [17] | outcome [18] | outcome [19] | outcome [20]
CO/N=C(/C(=O)N[C@@H]1C(=O)N2C(C(=O)[O-])=C(C[n+]3ccn4ncccc43)CS[C@H]12)c1nsc(N)n1 | inactive | inactive | inactive | inactive | inactive | inactive | inactive | inactive | inactive | inactive | inactive | inactive | inactive | inactive | inactive | inactive | inactive |  |  | 
COC(=O)c1cccc(Cl)c1 | inactive | inactive |  | inactive | inactive | inactive | inactive | inactive | inactive | inactive | inactive | inactive | inactive | inactive | inactive | inactive | inactive | inactive | inactive | inactive
O=C(NCN1CCOCC1)c1cnccn1 | inactive | inactive |  | inactive | inactive | inactive | inactive | inactive | inactive | inactive | inactive | inactive | inactive | inactive | inactive | inactive | inactive |  | inactive | inactive
CCNC(=O)NCc1cccc(Cl)c1 | inactive | inactive | inactive | inactive | inactive | inactive | inactive | inactive | inactive | inactive | inactive | inactive | inactive | inactive | inactive | inactive | inactive |  |  | 
CCO | inactive | inactive | inactive | inactive | inactive | inactive | inactive | inactive | inactive | inactive | inactive | inactive | inactive | inactive | inactive | inactive | inactive |  | inactive | inactive
CC1(C)Cc2cccc(N)c2O1 | inactive | inactive | inactive | inactive | inactive | inactive | inactive | inactive | inactive | inactive | inactive | inactive | inactive | inactive | inactive | inactive | 34400 nM (active) |  | inactive | inactive
CN(C)CCCO[C@@H]1[C@H]2OC(C)(C)O[C@H]2O[C@@H]1C(O)CO (stereo not given in full) | inactive | inactive |  | inactive | inactive | inactive | inactive | inactive | inactive | inactive |  | inactive | inactive | inactive | inactive | inactive | inactive |  | inactive | inactive
CCC(=O)Oc1ccc2c(c1)CC[C@@H]1[C@@H]2CC[C@@]2(C)[C@H]1C[C@@H](OC(=O)CC)[C@@H]2OC(=O)CC | inactive | 75 nM (active) | inactive | inactive | inactive | 1880 nM (active) | inactive | inactive | inactive | inactive | inactive | inactive | inactive | inactive | inactive | inactive | inactive |  | inactive | inactive
